Molecules are shown by their SMILES. This is one part of the list. A call without a number means that no potency is given here. Results filed as inconclusive are left out. Calls of active or inactive are those of the source. The call rests on the fitted dose curve; in most records, active means well fitted inhibition curve with a large enough effect; inconclusive means small, poorly fitted or top-dose-only effect; inactive means flat fitted curve, though single readings scatter.

A short description of the test: Counterscreen for Target Class Profiling of Small Molecule Inhibitors of Methyltransferases. The conditions noted are these: MTase-Glo coupled enzymes, SAH conversion luminescence, no MTase; series mostly up to 57.3 µM. From the text:
PI: Matthew D. Hall Ph.D. and Quinlin M. Hanson Ph.D. National Center for Advancing Translational Sciences (NCATS) National Institute of Health (NIH) Rockville, MD Target class profiling (TCP) is a chemical biology approach amenable to investigating understudied biological targets. TCP is achieved by developing a generalizable assay platform and applying it to screen a curated set of compound libraries against representative members of a target class. Small molecule methyltransferases (SMMTase) are a subclass of methyltransferase that act on metabolites to modulate signaling pathways, metabolize xenobiotics, or balance the available methyl pool. We screened four curated libraries totaling 27,574 unique compounds against the SMMTases nicotinamide N-methyltransferase (NNMT), phenylethanolamine N-methyltransferase (PNMT), histamine N-methyltransferase (HNMT), glycine N-methyltransferase (GNMT), catechol O-methyltransferase (COMT), and guanidinoacetate N-methyltransferase (GAMT). The data generated by this TCP can be leveraged for informed tool molecule development. For example, in the associated publication we identified a chemotype of HNMT-selective inhibitors. Additionally, we identified a putative SMMTase-selective inhibitor with potential as a tool molecule for studying broader methyltransferase biology. High-through put screening assays were developed at the National Center for Advancing Translational Science (NCATS) for the enzymes NNMT, PNMT, HNMT, GNMT, COMT, and GAMT. Enzymatic activity was measured as a function of SAM cofactor conversion using the MTase Glo kit (Promega) for all enzymes. All assays were performed in 1536-well format with substrates and SAM concentrations at KM values. Enzyme concentration and assay timing were optimized for 10-20% SAM conversion. Initial screening of 27,574 compounds was done as single-point assays using the highest compound concentration (40 uM). 1,434 compounds were identified as hits (at least 50% inhibition) under these conditions. These compounds were replated in 11-point dose response and assayed against NNMT, PNMT, HNMT, GNMT, COMT, GAMT, and a counter-assay. The IC50 and efficacy (maximal response) values were determined for each dose-response curve. These values are also accounted for in the area under the curve (AUC) values.
PROTOCOL TABLE (as described by Inglese J, Shamu CE and Guy RK. 2007) SEQUENCE No. (e.g., 1, 2, 3, etc.); PARAMETER (e.g., Cells, Incubation, Reagent, etc.); VALUE; DESCRIPTION. 1; Reagent; 3 uL; SAH (16 uM) in reaction buffer, columns 1-48. 2; Reagent; 1 uL; SAM (4x) in reaction buffer, columns 1-48. 3; Controls; 23 nL; DMSO in column 4; sinefungin in DMSO (0 uM - 40 uM) in 7-point 1:2 dilution series (n = 2) in column 2. 4; Compounds; 23 nL; Columns 5-48. 5; Time; 20 min; Incubation. 6; Reagent; 1 uL; MTase-Glo reagent (5X), columns 1-48. 7; Time; 30 min; Incubation. 8; Reagent; 5 uL; MTase-Glo Detection reagent, columns 1-48. 9; Time; 30 min; Incubation. 10; Detection; Luminescence; ViewLux uHTS Microplate Imager (PerkinElmer). NOTES (numbers refer to Sequence numbers above) 1, 2. White Medium Binding 1536-well plates (white, flat bottom, medium binding Cat# AWK010000A, Aurora Microplates, Scottsdale, AZ); Reaction buffer: 50 mM Tris, pH 8.0, 3 mM MgCl2, 1 mM EDTA, 50 mM NaCl, 1 mM DTT, and 0.1 mg/mL BSA; refer to tables 2 and S1 for specific reagent concentrations. 3, 4. Pintool transfer 5, 7, 9. Room temperature 5. Final reaction conditions: 1 uM SAH, 4 uM SAM, 50 mM Tris, pH 8.0, 3 mM MgCl2, 1 mM EDTA, 50 mM NaCl, 1 mM DTT, and 0.1 mg/mL BSA. 7. Conversion of SAH to ADP; MTase Glo Kit (Promega, Madison, WI). 9. Conversion of ADP to ATP and detection by UltraGlo luciferase; MTase Glo Kit (Promega, Madison, WI). 10. Settings: 20 s exposure, 1X binning, high gain, medium speed. REFERENCES: Inglese J, Shamu CE and Guy RK, Reporting data from high throughput screening of small molecule libraries, Nature Chemical Biology, 2007, 3(8): 438-441. doi.org/10.1038/nchembio0807-438. […]
On to `CCCS(=O)(=O)N1CCCC(Cn2c(C)nc3cccnc32)C1` (configuration not stated), for which the Potency result is “inactive”.

On to `COc1ccccc1-c1[nH]nc2ncc(C(=O)N3CCN(Cc4ccccc4)CC3)nc12`, for which the Potency result was “inactive”.

For `COc1ccc(-c2nc3ccncc3[nH]2)cc1`, the Potency result is “inactive”.

Take `CCOc1ccccc1CN1CCC(Cc2nc(-c3cccnc3)n[nH]2)C1` (configuration not stated): the Potency result was “inactive”.

Take `CC(C)CCN1CC2(CCCN(C(=O)c3ccn(C)c(=O)c3)C2)CCC1=O` (configuration not stated): the Potency entry was “inactive”.

Consider `O=C(Nc1ccc2ncnc(N3CCCCC3)c2c1)C1CCCCC1`, for which the Potency was 9.61 µM (active).

`CC(C)c1nccn1CCCNc1nc(-c2ccncc2)nc2c1cnn2C`: the Potency result was “inactive”.

As to `CC1(C)[C@H](Cc2cc(-c3ccccc3)on2)C[C@@H]1NCC1CC1`, the Potency result was “inactive”.

On to `Cn1ccc(Nc2cc3c(cn2)CN(CCc2ccccc2)CCN3)n1`, for which the Potency result is “inactive”.

In the case of `Cc1cnc(C2CCC2)n1C1CCN(C(=O)CCC2CCCC2)CC1`, the Potency entry was “inactive”.

For the compound `CCCc1sc(NC(=O)C[C@H]2NC(=O)c3ccccc3NC2=O)nc1C(=O)OC`, the Potency result was “inactive”.

In the case of `COc1cc2c(cc1O)NC(=O)CC2c1cn[nH]c1-c1cc(C)ccc1C` (configuration not stated), the Potency result was “inactive”.

The values above are taken from PubChem BioAssay AID1745851 (National Center for Advancing Translational Sciences (NCATS), 2022).
